In PubChem BioAssay (Tox21):
Several values for one entry are separate records, joined by “and”; a condition that tells them apart may be missing. Equal entries are not always repeated. Values without a mark were called inactive. Inconclusive results are not listed. Where a call stands in place of a potency, no number is given. Activity calls are given as the source filed them. Unless noted, the call rests on the fitted dose curve; in most records, active means well fitted curve in the direction sought with a large enough effect in the repeat runs; inconclusive means weak or mixed curves; inactive means no such curve, though single readings can be large; an effect the other way counts as inactive or inconclusive.

Tests used:
[1] = Caspase-3/7 induction in HepG2 cells by small molecules, qHTS assay (AID 1346978); further: nearly all actives have a fitted effect of over 15% in size; further: potency means the concentration at half of the fitted maximal effect
Method in brief: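 Wild-type HepG2 cells, 2,000/well, settled 5 hr at 37 C and 5% CO2, then compound-treated for 17 hr; caspase-3/7 activity read by luminescent Caspase-Glo 3/7 after 30 min at room temperature.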

[2] = Caspase-3/7 induction in CHO-K1 cells by small molecules, qHTS cell viability counter screen (AID 1346979); further: nearly all actives have a fitted effect of over 35% in size; further: potency means the concentration at half of the fitted maximal effect
Method in brief: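 Cytotoxicity counter screen run in parallel with the caspase-3/7 assay: CHO-K1 cells, 16hr compound treatment at 37C, then CellTiter-Fluor for 1hr before fluorescence reading.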

[3] = Caspase-3/7 induction in CHO-K1 cells by small molecules, qHTS assay (AID 1346980); further: nearly all actives have a fitted effect of over 15% in size
Method in brief: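 Wild-type CHO-K1 cells exposed to compounds for 17hr at 37 C, 5% CO2. Caspase-3/7 activity then measured by Caspase-Glo 3/7 luminescence after 30min at room temperature.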

[4] = Caspase-3/7 induction in HepG2 cells by small molecules, qHTS cell viability counter screen (AID 1346981); further: nearly all actives have a fitted effect of over 30% in size; further: potency means the concentration at half of the fitted maximal effect
Method in brief: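 Wild-type HepG2 cells, 2,000/well, settled 5 hr at 37 C, 5% CO2 before compound addition. Viability read by CellTiter-Fluor fluorescence, reagent added after 16 hr compound exposure, then 1 hr at 37C, in the same wells as the caspase read.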

[5] = target: Voltage-gated inwardly rectifying potassium channel KCNH2 (Homo sapiens) (UniProt Q12809); assay: Human Ether-a-go-go-Related Gene (hERG) channel small molecule antagonists: fluorescence cell-based qHTS assay (AID 1671200); further: nearly all actives have a fitted effect of over 50% in size; further: potency means the concentration at half of the fitted maximal effect
Sequence of Voltage-gated inwardly rectifying potassium channel KCNH2 (Homo sapiens) (Q12809 whole entry, looked up): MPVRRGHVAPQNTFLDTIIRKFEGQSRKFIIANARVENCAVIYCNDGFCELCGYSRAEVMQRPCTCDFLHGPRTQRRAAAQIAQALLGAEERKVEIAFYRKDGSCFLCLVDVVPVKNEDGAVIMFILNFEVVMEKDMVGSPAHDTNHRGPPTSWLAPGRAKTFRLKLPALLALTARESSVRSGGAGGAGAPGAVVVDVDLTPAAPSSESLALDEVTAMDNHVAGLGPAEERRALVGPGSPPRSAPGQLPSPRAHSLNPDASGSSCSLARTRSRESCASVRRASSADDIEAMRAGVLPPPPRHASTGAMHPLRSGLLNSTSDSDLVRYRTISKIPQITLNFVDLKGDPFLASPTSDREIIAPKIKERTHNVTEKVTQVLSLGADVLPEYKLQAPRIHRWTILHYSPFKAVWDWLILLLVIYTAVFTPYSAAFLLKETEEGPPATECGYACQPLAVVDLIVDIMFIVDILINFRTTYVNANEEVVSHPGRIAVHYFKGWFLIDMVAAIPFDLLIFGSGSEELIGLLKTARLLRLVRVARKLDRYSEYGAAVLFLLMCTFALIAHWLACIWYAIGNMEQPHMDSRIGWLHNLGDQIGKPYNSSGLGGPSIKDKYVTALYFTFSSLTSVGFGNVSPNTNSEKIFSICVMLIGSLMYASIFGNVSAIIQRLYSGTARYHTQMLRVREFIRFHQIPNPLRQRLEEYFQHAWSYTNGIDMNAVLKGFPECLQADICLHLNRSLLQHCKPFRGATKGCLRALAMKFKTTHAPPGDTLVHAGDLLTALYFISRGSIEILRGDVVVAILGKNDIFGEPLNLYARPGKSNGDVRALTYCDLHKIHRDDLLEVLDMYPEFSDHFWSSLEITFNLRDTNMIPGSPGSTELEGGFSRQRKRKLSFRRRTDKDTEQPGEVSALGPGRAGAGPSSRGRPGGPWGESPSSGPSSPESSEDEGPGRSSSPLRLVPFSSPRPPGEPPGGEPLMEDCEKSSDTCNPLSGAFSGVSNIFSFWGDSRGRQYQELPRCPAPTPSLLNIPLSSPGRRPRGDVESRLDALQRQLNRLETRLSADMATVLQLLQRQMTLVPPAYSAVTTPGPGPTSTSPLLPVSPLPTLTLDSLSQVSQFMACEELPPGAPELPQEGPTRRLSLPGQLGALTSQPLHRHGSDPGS
Method in brief: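 Fluorescence at 540 nm emission (480 nm excitation) was recorded kinetically for 2 min at 1-second intervals once the thallium-containing stimulus reached cells previously loaded with FluxOR II dye.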

[6] = target: Nuclear receptor subfamily 1 group I member 2 (Homo sapiens) (UniProt O75469); assay: Human pregnane X receptor (PXR) small molecule agonists, qHTS assay (AID 1346982); further: nearly all actives have a fitted effect of over 35% in size; further: potency means the concentration at half of the fitted maximal effect
Sequence of Nuclear receptor subfamily 1 group I member 2 (Homo sapiens) (O75469 whole entry, looked up): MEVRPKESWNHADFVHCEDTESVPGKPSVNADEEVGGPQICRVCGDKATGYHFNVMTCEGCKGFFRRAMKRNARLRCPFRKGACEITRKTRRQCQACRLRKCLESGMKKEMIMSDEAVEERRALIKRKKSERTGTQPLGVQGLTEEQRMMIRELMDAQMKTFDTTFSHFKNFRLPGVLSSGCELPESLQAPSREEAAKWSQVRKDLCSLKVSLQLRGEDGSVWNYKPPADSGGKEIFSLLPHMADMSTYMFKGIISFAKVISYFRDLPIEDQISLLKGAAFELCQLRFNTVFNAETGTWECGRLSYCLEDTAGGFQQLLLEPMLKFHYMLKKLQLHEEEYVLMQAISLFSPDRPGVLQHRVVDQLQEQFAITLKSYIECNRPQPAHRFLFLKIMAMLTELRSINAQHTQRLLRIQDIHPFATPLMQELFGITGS
Method in brief: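 PXR-Luc HepG2 reporter cells (CYP3A4-driven luciferase) in 5% charcoal-stripped FBS medium, plated 5 h before compound addition, then treated 24 h at 37C. Luciferase read by ONE-Glo luminescence after 30 min at room temperature.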

[7] = target: Acetylcholinesterase (Homo sapiens) (UniProt P22303); assay: Acetylcholinesterase (AChE) small molecule antagonists: colormetric cell-based qHTS assay (AID 1347395; calls by dose curve; further: nearly all actives have a fitted effect of over 30% in size; further: potency means the concentration at half of the fitted maximal effect)
Sequence of Acetylcholinesterase (Homo sapiens) (P22303 whole entry, looked up): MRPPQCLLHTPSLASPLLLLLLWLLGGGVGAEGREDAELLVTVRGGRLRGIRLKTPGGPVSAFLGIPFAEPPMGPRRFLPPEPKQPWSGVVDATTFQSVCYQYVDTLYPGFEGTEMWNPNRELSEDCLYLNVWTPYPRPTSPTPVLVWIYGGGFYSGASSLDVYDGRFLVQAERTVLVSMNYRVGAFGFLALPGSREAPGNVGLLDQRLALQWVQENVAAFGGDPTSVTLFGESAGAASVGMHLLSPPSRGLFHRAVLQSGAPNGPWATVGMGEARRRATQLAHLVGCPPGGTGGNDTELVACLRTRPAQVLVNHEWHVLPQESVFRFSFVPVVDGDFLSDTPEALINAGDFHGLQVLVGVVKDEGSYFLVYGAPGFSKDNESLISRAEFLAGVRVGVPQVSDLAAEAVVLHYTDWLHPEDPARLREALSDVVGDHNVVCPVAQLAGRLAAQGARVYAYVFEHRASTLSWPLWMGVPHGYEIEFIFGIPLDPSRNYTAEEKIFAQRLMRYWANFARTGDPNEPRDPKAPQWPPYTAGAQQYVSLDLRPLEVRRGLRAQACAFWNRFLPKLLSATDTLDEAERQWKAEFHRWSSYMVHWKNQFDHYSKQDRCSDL
Method in brief: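 Cells (SH-SY5Y, 2,000 per well) are seeded and left overnight at 37 C. Compound is added for 30 min, then DTNB and acetylthiocholine for a further 90 min at 37 C before absorbance-based thiocholine detection.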

[8] = target: Acetylcholinesterase (Homo sapiens) (UniProt P22303); assay: Acetylcholinesterase (AChE) small molecule antagonists: enzyme-based qHTS assay with human liver microsomes (AID 1347399; calls by dose curve; further: nearly all actives have a fitted effect of over 60% in size; further: potency means the concentration at half of the fitted maximal effect); settings: Potency: qHTS inhibition
Method in brief: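 Recombinant human AChE (50 mU/mL in the enzyme mix) and human liver microsomes (0.25 mg/mL final) were preincubated with compound and NADPH (0.25 mg/mL final) for 30 min at 37 C. Acetylthiocholine/DTNB was then added; thiocholine was read colorimetrically after 10 min at room temperature.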

[9] = target: Cytochrome P450 2C19 (Homo sapiens) (UniProt P33261); assay: Cytochrome P450 Family 2 Subfamily C Member 19 (CYP2C19) small molecule antagonists: luciferase reporter qHTS assay (AID 1671197); further: nearly all actives have a fitted effect of over 65% in size; further: potency means the concentration at half of the fitted maximal effect
Sequence of Cytochrome P450 2C19 (Homo sapiens) (P33261 whole entry, looked up): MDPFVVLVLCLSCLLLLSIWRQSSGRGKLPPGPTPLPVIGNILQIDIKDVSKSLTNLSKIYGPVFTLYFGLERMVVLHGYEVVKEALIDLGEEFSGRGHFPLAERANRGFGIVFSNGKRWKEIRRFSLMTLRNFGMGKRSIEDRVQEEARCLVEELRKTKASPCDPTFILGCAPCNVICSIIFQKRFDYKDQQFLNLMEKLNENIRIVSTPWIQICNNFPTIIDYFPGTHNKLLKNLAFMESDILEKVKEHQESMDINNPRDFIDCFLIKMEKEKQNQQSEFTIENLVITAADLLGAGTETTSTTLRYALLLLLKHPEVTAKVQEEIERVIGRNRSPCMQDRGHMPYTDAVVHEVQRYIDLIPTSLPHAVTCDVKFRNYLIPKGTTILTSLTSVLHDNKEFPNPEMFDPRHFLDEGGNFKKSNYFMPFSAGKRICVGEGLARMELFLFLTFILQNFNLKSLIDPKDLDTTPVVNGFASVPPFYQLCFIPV
Method in brief: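 Compounds were tested on CYP2C19 activity via proluciferin conversion to luciferin. The 37C, 1 h reaction followed NADPH addition; detection reagent stopped it.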

[10] = target: Cytochrome P450 2C9 (Homo sapiens) (UniProt P11712); assay: Cytochrome P450 Family 2 Subfamily C Member 9 (CYP2C9) small molecule antagonists: luciferase reporter qHTS assay (AID 1671198); further: nearly all actives have a fitted effect of over 50% in size; further: potency means the concentration at half of the fitted maximal effect
Sequence of Cytochrome P450 2C9 (Homo sapiens) (P11712 whole entry, looked up): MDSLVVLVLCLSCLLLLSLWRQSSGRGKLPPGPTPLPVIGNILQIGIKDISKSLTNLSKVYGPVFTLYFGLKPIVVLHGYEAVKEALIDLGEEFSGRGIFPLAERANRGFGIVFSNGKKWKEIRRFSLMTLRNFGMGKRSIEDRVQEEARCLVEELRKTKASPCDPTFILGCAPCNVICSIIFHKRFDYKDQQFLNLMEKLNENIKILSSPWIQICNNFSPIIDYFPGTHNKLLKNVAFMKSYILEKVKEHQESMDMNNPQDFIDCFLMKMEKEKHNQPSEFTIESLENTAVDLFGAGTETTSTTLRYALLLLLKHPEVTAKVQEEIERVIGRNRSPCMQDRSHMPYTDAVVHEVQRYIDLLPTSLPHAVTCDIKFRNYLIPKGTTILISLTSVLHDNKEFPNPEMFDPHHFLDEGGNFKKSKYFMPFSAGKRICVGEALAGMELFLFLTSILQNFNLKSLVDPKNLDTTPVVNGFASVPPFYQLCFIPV
Method in brief: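 P450-Glo proluciferin substrate with CYP2C9 enzyme; 10 min RT preincubation, then NADPH regeneration 1 h at 37C; luciferin detection reagent 20 min RT, luminescence in relative luminescence units.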

[11] = target: Cytochrome P450 1A2 (Homo sapiens) (UniProt P05177); assay: Cytochrome P450 Family 1 Subfamily A Member 2 (CYP1A2) small molecule antagonists: luciferase reporter qHTS assay (AID 1671199); further: nearly all actives have a fitted effect of over 50% in size; further: potency means the concentration at half of the fitted maximal effect
Sequence of Cytochrome P450 1A2 (Homo sapiens) (P05177 whole entry, looked up): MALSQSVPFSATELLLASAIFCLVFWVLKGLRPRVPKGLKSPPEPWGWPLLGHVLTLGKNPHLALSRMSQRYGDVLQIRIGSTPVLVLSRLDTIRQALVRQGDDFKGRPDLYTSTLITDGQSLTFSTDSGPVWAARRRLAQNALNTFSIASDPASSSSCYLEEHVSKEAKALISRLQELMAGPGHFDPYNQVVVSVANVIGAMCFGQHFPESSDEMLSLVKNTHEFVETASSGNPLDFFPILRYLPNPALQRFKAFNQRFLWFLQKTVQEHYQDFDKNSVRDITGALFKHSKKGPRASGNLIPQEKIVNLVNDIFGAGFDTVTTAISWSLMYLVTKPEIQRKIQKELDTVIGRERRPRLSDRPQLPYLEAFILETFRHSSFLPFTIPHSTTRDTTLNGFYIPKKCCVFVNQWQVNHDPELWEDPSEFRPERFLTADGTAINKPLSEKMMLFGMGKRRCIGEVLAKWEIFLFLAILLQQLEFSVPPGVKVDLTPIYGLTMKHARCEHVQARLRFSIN
Method in brief: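 P450-Glo CYP1A2 enzyme–proluciferin substrate mix with compound 10 min at room temperature, then NADPH regeneration 1 h at room temperature. Luciferin detection reagent added, luminescence read after 20 min; furafylline positive control.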

[12] = target: Cytochrome P450 3A4 (Homo sapiens) (UniProt P08684); assay: Cytochrome P450 Family 3 Subfamily A Member 4 (CYP3A4) small molecule antagonists: luciferase reporter qHTS assay (AID 1671201); further: nearly all actives have a fitted effect of over 50% in size; further: potency means the concentration at half of the fitted maximal effect
Sequence of Cytochrome P450 3A4 (Homo sapiens) (P08684 whole entry, looked up): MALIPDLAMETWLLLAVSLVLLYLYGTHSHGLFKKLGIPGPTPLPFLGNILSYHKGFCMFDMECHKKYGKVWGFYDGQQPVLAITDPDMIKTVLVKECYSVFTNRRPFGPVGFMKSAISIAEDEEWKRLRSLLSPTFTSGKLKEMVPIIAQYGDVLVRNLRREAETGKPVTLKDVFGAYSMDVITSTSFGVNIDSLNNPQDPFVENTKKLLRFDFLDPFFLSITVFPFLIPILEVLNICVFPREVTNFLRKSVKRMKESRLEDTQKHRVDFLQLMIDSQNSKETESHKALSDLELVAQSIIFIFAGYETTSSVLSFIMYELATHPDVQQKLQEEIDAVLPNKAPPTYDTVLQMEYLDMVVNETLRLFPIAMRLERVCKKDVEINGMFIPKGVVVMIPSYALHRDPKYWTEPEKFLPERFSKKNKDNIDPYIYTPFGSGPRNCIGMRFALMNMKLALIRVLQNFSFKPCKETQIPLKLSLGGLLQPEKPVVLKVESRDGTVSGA
Method in brief: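 qHTS, 1536-well. CYP3A4 + proluciferin substrate, cpd 10 min RT → NADPH regen 1 h RT → detection reagent 20 min → luminescence (RLU). Ketoconazole positive control.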

[13] = target: Acetylcholinesterase (Homo sapiens) (UniProt P22303); assay: Acetylcholinesterase (AChE) small molecule antagonists: enzyme-based qHTS assay (AID 1347397; calls by dose curve; further: nearly all actives have a fitted effect of over 55% in size); settings: Potency: AChE enzyme activity inhibition
Method in brief: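 Enzyme inhibition was scored from DTNB-detected thiocholine formed by recombinant human AChE acting on acetylthiocholine. The 30 min compound preincubation and 10 min substrate reaction were both run at room temperature, with DMSO as vehicle control.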

[14] = target: Acetylcholinesterase (Homo sapiens) (UniProt P22303); assay: Acetylcholinesterase (AChE) small molecule antagonists: fluorescence cell-based qHTS assay (AID 1347398; calls by dose curve; further: nearly all actives have a fitted effect of over 50% in size); settings: Potency: AChE activity
Method in brief: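 Endogenous acetylcholinesterase of SH-SY5Y neuroblastoma cells is measured in situ. After overnight attachment and 30 min compound exposure, cells receive acetylthiocholine and Thiolite Green; fluorescence is read after 40 min at room temperature.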

[15] = target: Cytochrome P450 2D6 (Homo sapiens) (UniProt P10635); assay: Cytochrome P450 Family 2 Subfamily D Member 6 (CYP2D6) small molecule antagonists: luciferase reporter qHTS assay (AID 1671196); further: nearly all actives have a fitted effect of over 50% in size; further: potency means the concentration at half of the fitted maximal effect
Method in brief: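 Cell-free P450-Glo system: CYP2D6 with proluciferin substrate was pre-incubated with compound for 10 min, then reacted with NADPH regeneration for 1 h at room temperature. Luciferin product was detected after 20 min, and data were reported as relative luminescence units.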

[16] = target: Nuclear receptor subfamily 1 group I member 2 (Rattus norvegicus) (UniProt Q9R1A7); assay: Rat pregnane X receptor (rPXR) activation by small molecules, qHTS assay (AID 1346983); settings: rPXR luciferase reporter cells, One-Glo luminescence, 24 h; max activation: stronger effect = higher value; further: nearly all actives have a fitted effect of over 20% in size
Sequence of Nuclear receptor subfamily 1 group I member 2 (Rattus norvegicus) (Q9R1A7 whole entry, looked up): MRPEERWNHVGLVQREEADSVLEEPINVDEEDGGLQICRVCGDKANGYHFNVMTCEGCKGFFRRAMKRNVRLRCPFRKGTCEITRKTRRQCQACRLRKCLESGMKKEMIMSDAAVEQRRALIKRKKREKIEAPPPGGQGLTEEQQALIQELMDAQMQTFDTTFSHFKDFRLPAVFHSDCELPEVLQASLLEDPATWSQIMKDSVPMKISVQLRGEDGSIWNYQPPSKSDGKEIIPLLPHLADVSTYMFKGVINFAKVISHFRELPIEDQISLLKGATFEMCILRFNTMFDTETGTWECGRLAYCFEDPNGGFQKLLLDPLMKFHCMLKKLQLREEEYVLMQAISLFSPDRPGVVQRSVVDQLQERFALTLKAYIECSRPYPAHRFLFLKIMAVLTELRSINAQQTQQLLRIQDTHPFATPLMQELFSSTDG
Method in brief: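 Cell-based rPXR activation assay: rPXR cells, 2,000 per well, rested 5hr at 37 C, then exposed to compounds in DMSO for 24 hr at 37 C. Luciferase activity read by One-Glo luminescence after 30 min at room temperature.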

[17] = target: Nuclear receptor subfamily 1 group I member 2 (Homo sapiens) (UniProt O75469); assay: Human pregnane X receptor (PXR) activation by small molecules, qHTS assay (AID 1346985); further: nearly all actives have a fitted effect of over 40% in size; further: potency means the concentration at half of the fitted maximal effect
Method in brief: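 DPX-2 cells (HepG2 co-transfected with a PXR response element and a CYP3A4-promoter luciferase construct) were seeded at 2,000 per well, rested 5 hr at 37C, then exposed to DMSO-dissolved compounds for 24 hr. Activation was read as luciferase luminescence.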

[18] = target: Nuclear receptor subfamily 1 group I member 2 (Homo sapiens) (UniProt O75469); assay: CYP3A4 induction through human pregnane X receptor (PXR) by small molecules, qHTS assay (AID 1346984); further: nearly all actives have a fitted effect of over 40% in size
Method in brief: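 DPX-2 HepG2 cells carrying a PXR response element and CYP3A4-promoter luciferase construct, treated with compounds 24 hr at 37C. Then P450-Glo CYP3A4 Luciferin-IPA substrate (3uM final) for 3 hr at 37C, One-Glo added, luminescence read.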

SMILES	Potency [1]	Potency [2]	Potency [3]	Potency [4]	Potency [5]	Potency [6]	Potency [7]	Potency [8]	Potency [9]	Potency [10]	Potency [11]	Potency [12]	Potency [13]	Potency [14]	Potency [15]	max activation [16]	Potency [17]	Potency [18]
CN(C)C(=S)S	19.7 µM (active) and 17.2 µM (active)	8.81 µM (active) and 857 nM (active) and 12.2 µM (active)	inactive	inactive	inactive	–	–	–	–	–	–	–	–	–	–	–	–	–
CCOP(=S)(OCC)SCS(=O)(=O)C(C)(C)C	inactive	inactive	inactive	inactive	inactive	9.69 µM (active)	63.3 µM (active)	8.94 µM (active)	1.78 µM (active)	5.64 µM (active)	44.8 µM (active)	2.83 µM (active)	–	–	–	–	–	–
COP(N)(=S)OC	inactive	inactive	inactive	inactive	inactive	inactive	63.3 µM (active)	inactive	–	–	inactive	inactive	inactive	inactive	–	–	–	–
ClCCN1CCOCC1	inactive	inactive	inactive	inactive	inactive	inactive	inactive	inactive	inactive	inactive	inactive	inactive	–	inactive	–	–	–	–
Cc1ccc(CCl)cc1	inactive	inactive	inactive	inactive	inactive	inactive	–	inactive	inactive	–	inactive	inactive	inactive	inactive	inactive	–	–	–
O=C(NC(=O)c1c(F)cccc1F)Nc1cc(Cl)c(OC(F)(F)C(F)F)c(Cl)c1	inactive	inactive	inactive	inactive	inactive	inactive	inactive	inactive	79.6 µM (active)	39.9 µM (active)	–	inactive	–	inactive	inactive	–	–	–
C[C@@H]1O[C@@H](O[C@H]2C[C@@H](O)[C@]3(CO)[C@H]4[C@H](O)C[C@]5(C)[C@@H](C6=CC(=O)OC6)CC[C@]5(O)[C@@H]4CC[C@]3(O)C2)[C@H](O)[C@H](O)[C@H]1O	–	–	–	–	–	–	–	–	–	–	–	–	–	–	–	0.399% and -3.08%	inactive	–
Clc1ccc(CCC(Cn2ccnc2)Sc2c(Cl)cccc2Cl)cc1 (stereo unspecified)	–	–	–	–	–	–	–	–	–	–	–	–	–	–	–	–	4.47 µM (active)	inactive
Clc1ccc(-c2ccc(Cl)c(Cl)c2Cl)c(Cl)c1Cl	inactive	inactive	inactive	–	inactive	–	inactive	inactive	1.91 µM (active)	17 µM (active)	33.9 µM (active)	inactive	inactive	inactive	inactive	–	–	–
[CH3][Hg][Cl]	inactive	7.67 µM (active)	inactive	–	24.5 µM (active)	inactive	–	inactive	–	–	inactive	39.8 µM (active)	inactive	inactive	inactive	–	–	–
c1ccc2c(c1)[nH]c1cnccc12	inactive	inactive	inactive	–	inactive	–	inactive	inactive	31.8 µM (active)	31.8 µM (active)	7.98 µM (active)	31.8 µM (active)	inactive	–	7.11 µM (active)	–	–	–
O=[N+]([O-])O.O=[N+]([O-])O.[Cd]	inactive	1.72 µM (active)	inactive	–	inactive	–	–	–	–	–	–	–	–	–	–	–	–	–
COC12CC[C@@]3(C[C@@H]1C(C)(O)C(C)(C)C)[C@H]1Cc4ccc(O)c5c4[C@@]3(CCN1CC1CC1)[C@H]2O5 (stereo partly specified)	60.7 µM (active)	43 µM (active)	–	68.1 µM (active)	–	3.04 µM (active)	–	inactive	–	–	inactive	–	–	inactive	2.23 µM (active)	–	–	–
COc1cc(N)c(Cl)cc1C(=O)NC1CN2CCC1CC2 (stereo unspecified)	inactive	inactive	–	inactive	–	inactive	–	–	–	inactive	inactive	inactive	–	–	13.8 µM (active)	-2.4%	inactive	inactive
CN(C)[C@@H]1C(=O)C(C(N)=O)=C(O)[C@@]2(O)C(=O)C3=C(O)c4c(O)ccc(Cl)c4[C@@](C)(O)[C@H]3C[C@@H]12	inactive	27.9 µM (active)	inactive	–	inactive	–	–	–	–	–	–	–	–	–	–	–	–	–
O=C(CCl)Nc1ccccc1	inactive	54.5 µM (active)	inactive	–	inactive	–	inactive	inactive	inactive	inactive	–	–	–	inactive	39.9 µM (active)	–	–	–
Fc1cccc(Cl)c1CCl	inactive	inactive	inactive	–	inactive	inactive	–	inactive	inactive	inactive	39.9 µM (active)	inactive	inactive	inactive	–	–	–	–
Oc1ccccc1Br	inactive	inactive	–	inactive	inactive	inactive	inactive	inactive	inactive	inactive	inactive	inactive	–	inactive	inactive	–	–	–
N#CCCC(Br)(C#N)CBr (stereo unspecified)	inactive	30.6 µM (active)	inactive	–	27.5 µM (active)	–	–	–	11.2 µM (active)	8.94 µM (active)	15.9 µM (active)	inactive	–	inactive	inactive	–	–	–
O=C(Cl)c1ccc(Cl)cc1	inactive	inactive	–	inactive	inactive	inactive	inactive	inactive	–	–	–	–	inactive	inactive	–	–	–	–
ClCc1ccccc1CCl	inactive	61.1 µM (active)	–	inactive	inactive	inactive	inactive	inactive	inactive	inactive	–	inactive	inactive	inactive	–	–	–	–
CN(C)C1CSSSC1	inactive	inactive	–	inactive	inactive	61.1 µM (active)	inactive	inactive	35.6 µM (active)	28.3 µM (active)	–	inactive	inactive	inactive	39.9 µM (active)	–	–	–
CCS(=O)(=O)c1cccnc1S(=O)(=O)NC(=O)Nc1nc(OC)cc(OC)n1	inactive	inactive	–	inactive	inactive	–	inactive	inactive	63.3 µM (active)	71 µM (active)	–	–	inactive	inactive	–	–	–	–
CC1(C)C(/C=C(\Cl)C(F)(F)F)C1C(=O)OC(C#N)c1cccc(Oc2ccccc2)c1 (stereo unspecified)	inactive	inactive	–	inactive	inactive	1.96 µM (active)	inactive	inactive	8.09 µM (active)	8.09 µM (active)	–	inactive	–	inactive	inactive	–	–	–
BrC(Br)Br	inactive	inactive	–	inactive	inactive	inactive	inactive	inactive	inactive	inactive	44.8 µM (active)	–	inactive	inactive	25.2 µM (active)	–	–	–
NNC(=O)c1ccccc1	inactive	inactive	–	inactive	inactive	31.5 µM (active)	inactive	inactive	41 µM (active)	41 µM (active)	32.6 µM (active)	36.6 µM (active)	–	inactive	–	–	–	–
